This note sets out measurements from PubChem BioAssay.

Test [1] deals with PRMT1 (protein arginine N-methyltransferase 1). As to the kind of experiment: PRMT1 binders on small-molecule microarrays, primary screen, biochemical, small-molecule microarray, 635 nm fluorescence (AID 1088).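 Note: binding of Prmt1 protein to compounds spotted on small-molecule microarray slides.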 The settings on record: small-molecule microarray binding, higher = more signal.
Test [2] is described as follows: yeast growth modulation, basal conditions, primary screen, YJM789 clinical isolate, OD600, 24 h (AID 1089).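 Note: growth of clinical yeast isolate S. cerevisiae YJM 789 seeded 1000 cells per well; test concentration not given here.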 The settings on record: S. cerevisiae YJM789 growth, higher = more signal, called active from +8 up or from −8 down.
Test [3] can be described thus: fission yeast growth modulation, primary screen, strain 972, OD600, 24 h, no modulator (AID 1090).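 Note: basal condition with compound alone and no growth modifier present; test concentration not given here.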 The settings on record: S. pombe 972 growth, higher = more signal, called active from +8 up or from −8 down.
Test [4] can be described thus: S. cerevisiae growth modulation with rapamycin, primary screen, strain BY4716, OD600, 96 h (AID 1091). Note: test concentration not given here. The conditions noted are these: higher = more signal, called active from +8 up or from −8 down.
In test [5] the target is Torsin-1A-interacting protein 2 (Homo sapiens) (UniProt Q8NFQ8). The test can be described thus: LULL1 binders on small-molecule microarray, primary screen, cell lysate, human LULL1 lysate, 635/667 nm fluorescence (AID 1092).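 Note: probe is lysate of COS7 cells overexpressing human LULL1; score merges per-feature 667 nm fluorescence with signal-to-noise.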 The settings on record: hLULL1 lysate binding, 635 nm fluorescence, higher = more signal.
Chain of Torsin-1A-interacting protein 2 (Homo sapiens) (Q8NFQ8 whole entry, looked up): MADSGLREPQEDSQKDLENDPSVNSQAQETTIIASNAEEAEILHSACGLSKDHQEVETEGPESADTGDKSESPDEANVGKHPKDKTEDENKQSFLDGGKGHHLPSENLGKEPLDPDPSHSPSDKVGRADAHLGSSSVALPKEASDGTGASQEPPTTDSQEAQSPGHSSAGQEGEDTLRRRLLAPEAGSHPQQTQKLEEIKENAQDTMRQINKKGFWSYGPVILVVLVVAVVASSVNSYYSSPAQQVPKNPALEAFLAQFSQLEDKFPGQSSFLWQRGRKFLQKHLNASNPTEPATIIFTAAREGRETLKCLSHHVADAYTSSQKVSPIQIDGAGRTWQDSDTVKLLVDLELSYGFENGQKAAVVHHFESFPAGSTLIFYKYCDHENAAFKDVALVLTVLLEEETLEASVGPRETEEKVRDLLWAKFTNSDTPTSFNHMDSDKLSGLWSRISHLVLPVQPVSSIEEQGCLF
A short description of test [6]: E. coli growth modulation, two-sided OD650, primary screen, E. coli filamentation project, strain DRC41, 24 h (AID 1093).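 Note: MC1000 strain lacking acrAB efflux and sulA so SOS filamentation is blocked; test concentration not given here.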 The settings on record: OD650, 24 h, higher = more signal, called active from +8 up or from −8 down.
Test [7] can be described thus: small-molecule microarray binders of probe aLefty2, primary screen, biochemical, biotinylated probe, 635/667 nm fluorescence (AID 1094).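 Note: score merges spot fluorescence near 667 nm with spot signal-to-noise ratio.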 The conditions noted are these: higher = more signal.
The subject of test [8] is Noggin (protein binding on small-molecule microarray). As to the kind of experiment: Noggin binders on small-molecule microarray, primary screen, biochemical, 635/667 nm fluorescence (AID 1095).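 Note: score merges 667 nm feature fluorescence with signal to noise over triplicate slides.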 The conditions noted are these: 635 nm fluorescence, higher = more signal.
Test [9] concerns the target Neurogenic locus notch homolog protein 3 (Homo sapiens) (UniProt Q9UM47). As to the kind of experiment: NOTCH3 binders on small-molecule microarray, primary screen, biochemical, 635/667 nm fluorescence (AID 1096). The settings on record: NOTCH3 binding, 635 nm fluorescence, higher = more signal.
Test [10] in a line: small-molecule microarray binders of probe aEGFR, primary screen, biochemical, biotinylated probe, 635/667 nm fluorescence (AID 1097).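 Note: probe is a biotinylated anti-EGFR antibody binding compounds printed on slides; score combines fluorescence near 667 nm and signal to noise of each spot.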 The settings on record: higher = more signal.
The test system of test [11] is Plasmodium falciparum Sir2 (PF13_0152, Sir2A). The test can be described thus: pfSir2 binders on small-molecule microarrays, primary screen, biochemical, small-molecule microarray, 635 nm fluorescence (AID 1098).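 Note: score merges spot fluorescence intensity with its signal-to-noise ratio.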 The conditions noted are these: small-molecule microarray binding, fluorescence 635 nm; higher = more signal.
Test [12] is described as follows: small-molecule microarray binders of probe aDKK1, primary screen, biochemical, biotinylated probe, 635/667 nm fluorescence (AID 1099).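 Note: score merges 667nm spot fluorescence with signal to noise across triplicate slides; reference of the scale not given here.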 The settings on record: higher = more signal.
A short description of test [13]: small-molecule microarray binders of probe aCHRDL2, primary screen, biochemical, biotinylated probe, 635/667 nm fluorescence (AID 1100). The settings on record: higher = more signal.
Test [14] is described as follows: splicing luciferase reporter signal modulators, primary screen, spliceosome inhibition project, cell-based, HEK293, splice +/- reporter (AID 1101).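 Note: HEK293 cells carrying a splicing-competent luciferase reporter gene; test concentration not given here.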 The settings on record: luminescence, 24 h, higher = more signal, called active from +8 up or from −8 down. On the technique in general: Reporter assays use an easily measured gene product as a stand-in for the process of interest.

The target in test [15] is Fibroblast growth factor 10 (Homo sapiens) (UniProt O15520). As to the kind of experiment: FGF10 binders on small-molecule microarrays, primary screen, biochemical, small-molecule microarray, 635 nm fluorescence (AID 1102). The conditions noted are these: FGF10 binding, fluorescence 635 nm, higher = more signal.
Chain of Fibroblast growth factor 10 (Homo sapiens) (O15520 whole entry, looked up): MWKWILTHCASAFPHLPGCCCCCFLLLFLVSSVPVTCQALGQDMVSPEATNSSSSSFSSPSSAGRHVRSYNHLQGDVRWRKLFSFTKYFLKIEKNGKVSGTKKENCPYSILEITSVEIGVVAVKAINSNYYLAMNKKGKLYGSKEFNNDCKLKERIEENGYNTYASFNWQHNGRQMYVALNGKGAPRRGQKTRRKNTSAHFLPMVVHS
The test system of test [16] is glycogen synthase kinase-3 (GSK3A per assay name; protocol says GSK3B). The test can be described thus: GSK3 binders on small-molecule microarrays, primary screen, biochemical, small-molecule microarray, 635 nm fluorescence, GSK3A (AID 1103). Note: the record names both GSK3A and GSK3B. The settings on record: small-molecule microarray binding, fluorescence 635 nm; higher = more signal.
For test [17], the target named is Epidermal growth factor receptor (Homo sapiens) (UniProt P00533). As to the kind of experiment: EGFR binders on small-molecule microarrays, primary screen, biochemical, small-molecule microarray, 635 nm fluorescence (AID 1104).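 Note: score merges 667 nm emission intensity with spot signal to noise over triplicate slides.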 The conditions noted are these: EGFR binding, higher = more signal.
Chain of Epidermal growth factor receptor (Homo sapiens) (P00533 whole entry, looked up): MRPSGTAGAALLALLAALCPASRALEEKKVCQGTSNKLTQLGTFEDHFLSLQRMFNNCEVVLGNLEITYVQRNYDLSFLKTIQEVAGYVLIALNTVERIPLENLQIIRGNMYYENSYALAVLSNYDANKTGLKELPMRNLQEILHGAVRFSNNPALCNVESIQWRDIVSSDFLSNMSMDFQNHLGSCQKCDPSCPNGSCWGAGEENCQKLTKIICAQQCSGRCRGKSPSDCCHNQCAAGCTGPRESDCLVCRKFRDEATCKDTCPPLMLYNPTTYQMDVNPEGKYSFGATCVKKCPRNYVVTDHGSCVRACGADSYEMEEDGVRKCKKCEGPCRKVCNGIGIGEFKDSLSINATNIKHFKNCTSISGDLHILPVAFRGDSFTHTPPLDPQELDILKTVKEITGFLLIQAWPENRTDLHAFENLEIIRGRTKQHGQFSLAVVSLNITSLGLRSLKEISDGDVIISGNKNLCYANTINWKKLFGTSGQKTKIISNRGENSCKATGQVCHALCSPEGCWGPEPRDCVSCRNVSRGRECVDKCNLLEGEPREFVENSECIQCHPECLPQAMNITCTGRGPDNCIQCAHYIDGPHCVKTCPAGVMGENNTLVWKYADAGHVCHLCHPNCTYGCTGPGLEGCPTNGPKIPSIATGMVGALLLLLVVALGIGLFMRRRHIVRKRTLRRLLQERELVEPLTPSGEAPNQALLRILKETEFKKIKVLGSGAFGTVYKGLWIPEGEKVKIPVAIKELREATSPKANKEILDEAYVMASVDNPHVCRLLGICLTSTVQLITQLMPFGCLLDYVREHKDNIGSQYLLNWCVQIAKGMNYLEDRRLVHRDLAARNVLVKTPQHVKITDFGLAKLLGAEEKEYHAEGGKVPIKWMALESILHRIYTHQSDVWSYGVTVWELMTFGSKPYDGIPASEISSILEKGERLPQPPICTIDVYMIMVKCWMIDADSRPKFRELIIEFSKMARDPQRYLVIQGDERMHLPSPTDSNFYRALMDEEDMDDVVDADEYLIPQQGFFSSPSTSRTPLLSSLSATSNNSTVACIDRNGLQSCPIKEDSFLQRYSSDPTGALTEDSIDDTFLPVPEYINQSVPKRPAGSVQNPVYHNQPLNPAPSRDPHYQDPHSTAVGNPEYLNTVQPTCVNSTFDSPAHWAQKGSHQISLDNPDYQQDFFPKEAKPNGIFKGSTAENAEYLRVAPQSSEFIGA
In test [18] the target is Follistatin-related protein 3 (Homo sapiens) (UniProt O95633). As to the kind of experiment: FSTL3 binders on small-molecule microarrays, primary screen, biochemical, small-molecule microarray, 635 nm fluorescence (AID 1105).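 Note: score merges emission near 667 nm and signal to noise per printed spot across three slides.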 The conditions noted are these: FSTL3 binding, higher = more signal.
Chain of Follistatin-related protein 3 (Homo sapiens) (O95633 whole entry, looked up): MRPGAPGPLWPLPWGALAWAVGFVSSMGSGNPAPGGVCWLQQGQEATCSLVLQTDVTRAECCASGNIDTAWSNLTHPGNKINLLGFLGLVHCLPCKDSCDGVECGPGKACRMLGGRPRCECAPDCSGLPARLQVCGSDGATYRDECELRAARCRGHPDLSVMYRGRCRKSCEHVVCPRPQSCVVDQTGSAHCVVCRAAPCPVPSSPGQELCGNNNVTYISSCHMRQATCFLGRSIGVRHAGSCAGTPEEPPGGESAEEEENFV
The target in test [19] is Dickkopf-related protein 1 (Homo sapiens) (UniProt O94907). As to the kind of experiment: DKK1 binders on small-molecule microarrays, primary screen, biochemical, small-molecule microarray, 635 nm fluorescence scan (AID 1106).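 Note: score merges emission near 667 nm with signal to noise over three replicate slides.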 The conditions noted are these: DKK1 binding, higher = more signal.
Chain of Dickkopf-related protein 1 (Homo sapiens) (O94907 whole entry, looked up): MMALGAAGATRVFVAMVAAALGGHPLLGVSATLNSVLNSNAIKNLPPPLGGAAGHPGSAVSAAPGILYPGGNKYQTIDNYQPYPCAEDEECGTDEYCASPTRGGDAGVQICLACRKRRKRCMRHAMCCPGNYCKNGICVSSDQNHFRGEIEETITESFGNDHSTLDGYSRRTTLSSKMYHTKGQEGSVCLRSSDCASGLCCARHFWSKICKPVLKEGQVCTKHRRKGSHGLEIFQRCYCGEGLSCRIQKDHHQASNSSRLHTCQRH
Test [20] relates to Inhibin beta A chain (activin A). The test can be described thus: INHBA (activin A) binders on microarrays, primary screen, biochemical, small-molecule microarray, 635 nm fluorescence scan (AID 1107).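 Note: mouse activin A protein probed at 4.33 µg/mL on printed slides; score merges bound-protein fluorescence near 667 nm with spot signal-to-noise.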 The conditions noted are these: small-molecule microarray binding, higher = more signal.

Calls of active or inactive are those of the source.

Chain of Neurogenic locus notch homolog protein 3 (Homo sapiens) (Q9UM47 whole entry, looked up): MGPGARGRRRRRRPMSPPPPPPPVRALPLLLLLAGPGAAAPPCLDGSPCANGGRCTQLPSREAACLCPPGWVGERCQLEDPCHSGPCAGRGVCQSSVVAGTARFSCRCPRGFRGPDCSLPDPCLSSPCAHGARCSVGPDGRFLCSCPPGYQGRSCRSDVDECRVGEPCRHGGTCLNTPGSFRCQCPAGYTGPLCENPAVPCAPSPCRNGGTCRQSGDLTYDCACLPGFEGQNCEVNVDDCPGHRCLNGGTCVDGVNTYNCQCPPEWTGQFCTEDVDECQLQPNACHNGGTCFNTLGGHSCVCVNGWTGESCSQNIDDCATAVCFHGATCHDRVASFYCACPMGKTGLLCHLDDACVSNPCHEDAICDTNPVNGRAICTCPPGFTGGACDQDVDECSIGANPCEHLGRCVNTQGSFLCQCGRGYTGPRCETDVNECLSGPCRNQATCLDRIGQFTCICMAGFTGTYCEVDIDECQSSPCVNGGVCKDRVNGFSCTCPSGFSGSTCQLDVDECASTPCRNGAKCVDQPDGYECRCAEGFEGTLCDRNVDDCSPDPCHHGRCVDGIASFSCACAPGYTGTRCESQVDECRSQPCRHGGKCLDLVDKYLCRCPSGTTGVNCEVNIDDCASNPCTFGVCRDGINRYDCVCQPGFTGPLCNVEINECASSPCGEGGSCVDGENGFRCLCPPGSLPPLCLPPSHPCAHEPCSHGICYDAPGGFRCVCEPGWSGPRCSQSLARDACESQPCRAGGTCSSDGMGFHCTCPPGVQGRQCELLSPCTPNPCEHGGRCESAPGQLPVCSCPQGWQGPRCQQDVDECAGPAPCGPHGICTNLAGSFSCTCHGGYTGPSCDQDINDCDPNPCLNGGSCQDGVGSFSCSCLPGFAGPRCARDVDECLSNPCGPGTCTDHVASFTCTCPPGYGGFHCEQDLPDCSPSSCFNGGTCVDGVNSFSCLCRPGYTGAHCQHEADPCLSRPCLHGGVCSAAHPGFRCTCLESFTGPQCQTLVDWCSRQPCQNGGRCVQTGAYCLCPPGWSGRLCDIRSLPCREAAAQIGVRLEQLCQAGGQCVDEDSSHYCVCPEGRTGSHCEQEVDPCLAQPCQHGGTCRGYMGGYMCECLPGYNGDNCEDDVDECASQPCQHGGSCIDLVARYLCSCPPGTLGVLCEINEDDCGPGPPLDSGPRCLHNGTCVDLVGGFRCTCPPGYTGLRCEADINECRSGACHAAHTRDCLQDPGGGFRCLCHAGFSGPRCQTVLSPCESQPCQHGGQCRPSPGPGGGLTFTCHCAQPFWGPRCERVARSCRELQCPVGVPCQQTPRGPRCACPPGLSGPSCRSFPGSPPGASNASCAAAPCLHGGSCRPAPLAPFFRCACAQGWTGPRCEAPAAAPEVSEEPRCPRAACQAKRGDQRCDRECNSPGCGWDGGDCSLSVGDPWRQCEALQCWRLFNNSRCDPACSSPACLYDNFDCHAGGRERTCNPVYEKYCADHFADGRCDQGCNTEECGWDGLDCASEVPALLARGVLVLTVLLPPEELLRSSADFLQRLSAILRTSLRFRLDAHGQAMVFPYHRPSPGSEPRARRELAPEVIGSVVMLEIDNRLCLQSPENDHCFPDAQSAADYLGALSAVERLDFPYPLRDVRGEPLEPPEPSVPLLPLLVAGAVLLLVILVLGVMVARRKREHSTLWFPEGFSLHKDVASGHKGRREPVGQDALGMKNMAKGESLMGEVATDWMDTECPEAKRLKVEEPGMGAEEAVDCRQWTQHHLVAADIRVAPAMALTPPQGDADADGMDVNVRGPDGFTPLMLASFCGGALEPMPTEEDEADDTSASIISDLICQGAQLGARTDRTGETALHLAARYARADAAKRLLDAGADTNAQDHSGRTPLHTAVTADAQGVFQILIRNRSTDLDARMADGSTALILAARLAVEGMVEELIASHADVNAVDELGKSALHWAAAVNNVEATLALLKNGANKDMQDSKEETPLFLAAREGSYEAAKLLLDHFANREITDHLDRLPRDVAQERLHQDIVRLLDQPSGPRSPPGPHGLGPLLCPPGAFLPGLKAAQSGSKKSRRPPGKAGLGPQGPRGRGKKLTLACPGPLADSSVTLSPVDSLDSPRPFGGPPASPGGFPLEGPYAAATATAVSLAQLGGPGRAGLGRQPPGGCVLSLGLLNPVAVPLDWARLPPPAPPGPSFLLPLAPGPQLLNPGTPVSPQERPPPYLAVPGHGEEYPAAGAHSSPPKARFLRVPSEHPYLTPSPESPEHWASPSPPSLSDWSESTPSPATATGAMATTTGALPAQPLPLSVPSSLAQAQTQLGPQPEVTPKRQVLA

As for `CC/C=C/C(=O)N(C[C@@H]1CCCO1)[C@@H]1CC(C(=O)NCCO)=C[C@H](Oc2c(I)cc(CO)cc2OC)[C@H]1O`, the composite z-score in test [1] was 0.505; in test [5], 1.69; in test [7], 0.0612; in test [8] it was -0.294; in test [9], -0.155; in test [10], -0.191. Moreover, the composite z-score was -0.251 in test [11]; -0.154 in test [12]; -0.162 in [13]; 0.541 in test [15]; -0.208 in [16]; 0.0798 in test [17]. In addition, the composite z-score was -0.434 in [18], 0.554 in [19] and 0.0756 in [20]. Also, the z-score was -0.811 (inactive) in test [2]; -1.79 (inactive) in test [3]; -1.91 (inactive) in [4]; -0.159 (inactive) in test [6]; -1.44 (inactive) in test [14].

For the compound `C[C@H]1COC(=O)[C@H](Cc2ccccc2)NC(=O)[C@@H](C)COC(=O)[C@H](Cc2ccccc2)NC1=O`, the composite z-score was 1.57 in test [1]; 1.92 in [5]; -0.243 in test [7]; 0.996 in [8]; 1.13 in test [9]; -0.0781 in test [10]. For the same compound, the composite z-score in test [11] is 0.692; in test [12], -0.165; in test [13] it was -0.563; in [15], 0.632; in test [16], 0.847; in test [17] it was 0.485. The figures for the composite z-score in test [18], in [19] and in test [20] were 0.897, 1.11 and -0.687, respectively. Also, the z-score is -0.743 (inactive) in test [2]; -1.27 (inactive) in test [3]; -0.278 (inactive) in test [4]; -0.208 (inactive) in test [6]; -1.67 (inactive) in test [14].

With `C=CCc1cccc([C@H]2N[C@H](C(=O)O)CC[C@@H]2C)c1`, the composite z-score was 0.453 in test [1]; -0.0584 in test [5]; -0.203 in test [7]; 1.17 in [8]; 0.245 in [9]; -0.0828 in test [10]. In addition, the composite z-score in test [11] is 0.289; in test [12] it was -0.6; in [13], -0.832; in [15], 0.219; in [16], 0.706; in test [17] it was 0.793. In addition, the composite z-score amounted to 0.778 in [18], 1.22 in test [19] and 1.12 in [20]. The z-score was 0.468 (inactive) in [2]; 0.0843 (inactive) in [3]; 2.04 (inactive) in test [4]; 0.271 (inactive) in [6]; -0.704 (inactive) in [14].

With `C[C@@H]1CC[C@H]2C(=O)N3[C@@H](CC[C@@H](C)[C@@H]3c3cccc(N4CCOCC4)c3)C(=O)N2[C@H]1c1cccc(N2CCOCC2)c1`, the composite z-score in test [1] is 0.52; in test [5], 0.44; in test [7], -0.275; in test [8], 0.252; in test [9], 0.464; in test [10], -0.012. Further, the composite z-score in test [11] came out at 1.15; in [12], 0.335; in test [13], 0.189; in [15], 0.37; in test [16] it was 0.513; in test [17], 0.224. The composite z-score in test [18] turned out to be 1.12; in test [19], 1.82; in test [20] it was 0.866. Further, the z-score in [2] was 0.123 (inactive); in [3] it was 0.132 (inactive); in [4] it was 0.651 (inactive); in test [6], 0.593 (inactive); in test [14] it was -0.188 (inactive).

With `C=CCN(C(=O)C1N(c2ccc(CCO)cc2)C(=O)C2C(C(=O)O)C3C=CC21O3)C(C)(C)C` (stereo not given), the composite z-score in test [1] is -1.91; in test [5], 1.94; in test [7] it was -0.014; in test [8] it was -3.2; in test [9] it was -1.92; in [10], -0.356. Besides, the composite z-score in test [11] is 1.86; in test [12], -0.214; in [13], 1.24; in test [15] it was -1.86; in test [16], -0.723; in [17], -3.08. The composite z-score was -2.73 in [18], -4.35 in test [19] and -1.06 in test [20]. The z-score in [2] is -0.696 (inactive); in test [3], -1.89 (inactive); in test [4] it was -0.569 (inactive); in test [6] it was 2.89 (inactive); in test [14] it was -1.32 (inactive).
